# Records with an inconclusive call do not appear. Calls of active or inactive are those of the source. Calls follow the shape of the dose curve; as a rule, active = well fitted cell-killing curve with a large enough effect; inconclusive = small, poorly fitted or top-dose-only effect; inactive = flat fitted curve, though single readings scatter.
# Test: Cell Viability - LYMP1-002 - Assay at 16 hr (AID 948)
# Settings: LYMP1-002 lymphoblastoid cell viability; series mostly up to 92.2 µM
# Text: NIH Chemical Genomics Center [NCGC]
# NIH Molecular Libraries Screening Centers Network [MLSCN]
# National Institutes of Environmental Health Sciences [NIEHS]
# National Toxicology Program [NTP]
# We have developed a 1536-well cell-based assay for quantitative high throughput screening (qHTS) against a number of cell lines to determine in vitro cytotoxicity of small molecules. This particular assay uses a human lymphoblastoid cell line (LYMP1-002) purchased from Coriell Institute for Medical Research.
# NCGC Assay Protocol Summary:
# The CellTiter-Glo luminescent cell viability assay (Promega) is a homogeneous method to measure the number of viable cells in culture. The end point readout of this assay is based on quantitation of intracellular ATP, an indicator of metabolic activity, using the luciferase reaction. Luciferase catalyzes the oxidation of beetle Luciferin to oxyluciferin and light in the presence of ATP. The luminescent signal is proportional to amount of ATP present.
# Using the CellTiter-Glo luminescent cell viability assay, the amount of cellular ATP was measured in the lymphoblastoid cell line with complete culture medium following compound treatment for 16 hours. The assay was performed in opaque white Kalypsys 1536-well plates. In the screen, tetraoctylammonium bromide was used as positive control. Library compounds were measured for their ability to cause acute toxicity in the cell line, as reflected by a decrease in intracellular ATP levels, in a concentration-dependent manner. […] AC50 values were determined from concentration-response data modeled with the standard Hill equation.
# qHTS protocol for CellTiter Glo lymphoblastoid cellular assay
# [Step] [Parameter] [Value] [Description]
# 1. Reagent; 5 uL; 2500 lymphoblastoid cells/well
# 2. Time; 5 hr; 37 C incubation
# 4. Controls; 23 nL; Tetraoctylammonium bromide 6.4pM to 92 uM
# 5. Time; 16 hr; 37 C incubation
# 6. Reagent; 5 uL; CellTiter Glo reagent
# 7. Time; 30 min; Room Temperature
# 8. Detection; Luminescence; Viewlux plate reader
# Keywords: cell viability, cytotoxicity, lymphoblastoid cell line, luminescence, NTPHTS, NTPHTS_NCGC, NIEHS, DSSTox, MLSMR, MLSCN, NIH Roadmap, qHTS, NCGC
row,Compound,outcome
1,COc1ccc(CN(CCN(C)C)c2ccccn2)cc1,inactive
2,CN=C(NC#N)NCCSCc1nc[nH]c1C,inactive
3,COc1cc(Cc2cnc(N)nc2N)cc(OC)c1OC,inactive
4,Nc1nc(N)c2nc(-c3ccccc3)c(N)nc2n1,inactive
5,COC(=O)[C@H]1[C@H]2C[C@@H]3c4[nH]c5cc(OC)ccc5c4CCN3C[C@H]2C[C@@H](OC(=O)c2cc(OC)c(OC)c(OC)c2)[C@@H]1OC,inactive
6,CCCCNC(=O)NS(=O)(=O)c1ccc(C)cc1,inactive
7,NC(=Nc1ccccc1)Nc1ccccc1,inactive
8,O=c1[nH]c(=O)n([C@H]2C[C@H](O)[C@@H](CO)O2)cc1Br,inactive
9,NC(=O)N1c2ccccc2C=Cc2ccccc21,inactive
10,CCCCOCCOCCOCc1cc2c(cc1CCC)OCO2,inactive
